Results filed as inconclusive are left out. Active and inactive are the calls of the source. Unless noted, the call rests on the fitted dose curve; in most records, active means well fitted curve in the direction sought with a large enough effect; inconclusive means small, poorly fitted or top-dose-only effect, or another doubt; inactive means no such curve, though single readings can be large; an effect the other way counts as inactive or inconclusive.
Key:
[1] = Validation of Assay for Modulators of Lamin A Splicing (AID 1459; active means well fitted curve in the direction sought with a large enough effect in the signal ratio; the % refers to the signal ratio;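 further: cells exposed to compound for two days before reading; ratio rise marks activators and ratio drop marks inhibitors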)
Summary of the method: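 Splicing correction is reported by an EGFP-containing lamin A minigene in stably transfected S3 HeLa cells, while DsRed2 controls for viability and nonspecific signal. Cells are exposed to compounds for 48 hrs before the GFP over RFP ratio is taken.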

[2] = target: DNA repair nuclease/redox regulator APEX1 (Homo sapiens) (UniProt P27695); assay: qHTS Validation Assay for Inhibitors of the Human Apurinic/apyrimidinic Endonuclease 1 (APE1) (AID 1705;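 further: TAMRA fluorescence gain over two minutes as APE1 cuts a quenched THF abasic duplex; series mostly up to about 57 µM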)
Chain of DNA repair nuclease/redox regulator APEX1 (Homo sapiens) (P27695 whole entry, looked up): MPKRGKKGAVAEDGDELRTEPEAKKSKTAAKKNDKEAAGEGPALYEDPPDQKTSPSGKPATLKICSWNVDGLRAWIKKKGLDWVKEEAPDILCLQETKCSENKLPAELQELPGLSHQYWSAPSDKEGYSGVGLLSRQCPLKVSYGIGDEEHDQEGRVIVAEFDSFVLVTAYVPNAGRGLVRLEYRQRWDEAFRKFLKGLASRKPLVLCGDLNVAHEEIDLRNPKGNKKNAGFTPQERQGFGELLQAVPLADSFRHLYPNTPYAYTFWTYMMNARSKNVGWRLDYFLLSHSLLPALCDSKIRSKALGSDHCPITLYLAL
Summary of the method: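 Endonuclease activity of human APE1 is followed as dequenching when the enzyme incises a tetrahydrofuran abasic site in a short duplex labelled 5'-TAMRA/3'-BHQ-2 (50 nM final), after 15 min enzyme–compound preincubation at room temperature.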

[3] = Counterscreen for APE1 Inhibitors: Fluorescent Dye Displacement Validation Assay (AID 1707)
Summary of the method: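 Counterscreen flags promiscuous DNA binders: compounds displacing ThO from duplex DNA (abasic THF site, 50 nM) reduce 540 nm emission (480 nm excitation). ThO 250 nM final; Tris-HCl pH 7.5 with NaCl, MgCl2 and Tween-20.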

[4] = target: Endonuclease 4 (Escherichia coli (strain K12)) (UniProt P0A6C1); assay: Counterscreen for APE1 Inhibitors: qHTS Validation Assay for Inhibitors of Endonuclease IV (AID 1708)
Summary of the method: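 Conditions: 2 nM enzyme, 50 nM TAMRA/BHQ-2 substrate, pH 7.5 Tris buffer with 2 mM MgCl2, RT. Compound preincubation 15 min; readout three fluorescence reads 60 s apart, third-minus-first.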

[5] = qHTS for differential inhibitors of proliferation of Plasmodium falciparum line Dd2 (AID 1882); conditions: Potency: Plasmodium falciparum Dd2 proliferation inhibition; further: series mostly up to about 29 µM; nearly all actives have a fitted effect of over 65% in size
Summary of the method: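 SYBR Green DNA fluorescence (ex 485, em 535 nm) after overnight lysis quantifies parasite growth; compound exposure lasted 72 h at 37 C on infected red cells at 2.5% hematocrit, 0.3% parasitemia (final). Artemisinin 0.29 uM and vehicle wells define normalization.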

[6] = qHTS for differential inhibitors of proliferation of Plasmodium falciparum line W2 (AID 1883); conditions: Potency: Plasmodium falciparum W2 proliferation inhibition;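 further: potency means the concentration at half of the fitted maximal effect; parasites grown with compound for 72 h before lysis and staining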
[7] = target: Ferritin light chain (Equus caballus) (UniProt P02791); assay: qHTS Validation Assay for Identification of Novel General Anesthetics (AID 2323); further: series mostly up to about 77 µM
Chain of Ferritin light chain (Equus caballus) (P02791 2-175 limits assumed): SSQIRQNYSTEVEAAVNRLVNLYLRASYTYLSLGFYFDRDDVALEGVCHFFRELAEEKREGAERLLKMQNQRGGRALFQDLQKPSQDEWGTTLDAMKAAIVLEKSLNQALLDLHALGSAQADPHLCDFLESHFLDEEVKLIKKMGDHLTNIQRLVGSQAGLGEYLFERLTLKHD
Summary of the method: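 Apoferritin from horse spleen (10 uM) was mixed with 1-aminoanthracene at 50% saturation in PBS, then compounds were added. After 10 min at room temperature, fluorescence was read (ex 380 nm, em 535 nm) and normalized to free-probe and complex controls.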

[8] = target: ATP-dependent DNA helicase Q1 (Homo sapiens) (UniProt P46063); assay: qHTS Validation Assay for Inhibitors of RecQ-Like Dna Helicase 1 (RECQ1) (AID 2353)
Chain of ATP-dependent DNA helicase Q1 (Homo sapiens) (P46063 whole entry, looked up): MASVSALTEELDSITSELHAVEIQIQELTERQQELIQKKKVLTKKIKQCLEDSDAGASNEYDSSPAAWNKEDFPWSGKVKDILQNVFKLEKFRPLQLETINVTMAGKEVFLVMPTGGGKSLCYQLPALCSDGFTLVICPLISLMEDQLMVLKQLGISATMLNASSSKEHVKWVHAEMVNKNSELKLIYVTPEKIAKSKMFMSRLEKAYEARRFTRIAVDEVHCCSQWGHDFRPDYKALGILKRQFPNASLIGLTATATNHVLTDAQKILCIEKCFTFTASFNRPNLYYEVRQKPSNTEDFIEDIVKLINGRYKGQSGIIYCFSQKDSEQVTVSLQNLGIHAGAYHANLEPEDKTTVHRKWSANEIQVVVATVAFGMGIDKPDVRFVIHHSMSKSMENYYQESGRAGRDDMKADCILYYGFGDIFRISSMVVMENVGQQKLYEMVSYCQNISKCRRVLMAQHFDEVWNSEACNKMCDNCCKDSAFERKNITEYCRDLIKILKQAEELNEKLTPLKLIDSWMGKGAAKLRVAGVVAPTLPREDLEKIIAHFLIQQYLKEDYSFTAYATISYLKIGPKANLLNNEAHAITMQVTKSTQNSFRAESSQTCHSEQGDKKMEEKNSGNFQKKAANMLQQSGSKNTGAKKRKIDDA
Summary of the method: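 RECQ1T1 50 nM; forked duplex (20 bp + 30-nt ss tails) 200 nM, ATP 2 mM final; pH 8.0, 2 mM MgCl2, 2.5 ug/ml poly(dI-dC); 15 min compound preincubation; discontinuous kinetic read over 2 h at RT.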

[9] = target: RecQ-like DNA helicase BLM (Homo sapiens) (UniProt P54132); assay: qHTS Validation Assay for Inhibitors of Bloom's syndrome helicase (BLM) (AID 2364)
Chain of RecQ-like DNA helicase BLM (Homo sapiens) (P54132 whole entry, looked up): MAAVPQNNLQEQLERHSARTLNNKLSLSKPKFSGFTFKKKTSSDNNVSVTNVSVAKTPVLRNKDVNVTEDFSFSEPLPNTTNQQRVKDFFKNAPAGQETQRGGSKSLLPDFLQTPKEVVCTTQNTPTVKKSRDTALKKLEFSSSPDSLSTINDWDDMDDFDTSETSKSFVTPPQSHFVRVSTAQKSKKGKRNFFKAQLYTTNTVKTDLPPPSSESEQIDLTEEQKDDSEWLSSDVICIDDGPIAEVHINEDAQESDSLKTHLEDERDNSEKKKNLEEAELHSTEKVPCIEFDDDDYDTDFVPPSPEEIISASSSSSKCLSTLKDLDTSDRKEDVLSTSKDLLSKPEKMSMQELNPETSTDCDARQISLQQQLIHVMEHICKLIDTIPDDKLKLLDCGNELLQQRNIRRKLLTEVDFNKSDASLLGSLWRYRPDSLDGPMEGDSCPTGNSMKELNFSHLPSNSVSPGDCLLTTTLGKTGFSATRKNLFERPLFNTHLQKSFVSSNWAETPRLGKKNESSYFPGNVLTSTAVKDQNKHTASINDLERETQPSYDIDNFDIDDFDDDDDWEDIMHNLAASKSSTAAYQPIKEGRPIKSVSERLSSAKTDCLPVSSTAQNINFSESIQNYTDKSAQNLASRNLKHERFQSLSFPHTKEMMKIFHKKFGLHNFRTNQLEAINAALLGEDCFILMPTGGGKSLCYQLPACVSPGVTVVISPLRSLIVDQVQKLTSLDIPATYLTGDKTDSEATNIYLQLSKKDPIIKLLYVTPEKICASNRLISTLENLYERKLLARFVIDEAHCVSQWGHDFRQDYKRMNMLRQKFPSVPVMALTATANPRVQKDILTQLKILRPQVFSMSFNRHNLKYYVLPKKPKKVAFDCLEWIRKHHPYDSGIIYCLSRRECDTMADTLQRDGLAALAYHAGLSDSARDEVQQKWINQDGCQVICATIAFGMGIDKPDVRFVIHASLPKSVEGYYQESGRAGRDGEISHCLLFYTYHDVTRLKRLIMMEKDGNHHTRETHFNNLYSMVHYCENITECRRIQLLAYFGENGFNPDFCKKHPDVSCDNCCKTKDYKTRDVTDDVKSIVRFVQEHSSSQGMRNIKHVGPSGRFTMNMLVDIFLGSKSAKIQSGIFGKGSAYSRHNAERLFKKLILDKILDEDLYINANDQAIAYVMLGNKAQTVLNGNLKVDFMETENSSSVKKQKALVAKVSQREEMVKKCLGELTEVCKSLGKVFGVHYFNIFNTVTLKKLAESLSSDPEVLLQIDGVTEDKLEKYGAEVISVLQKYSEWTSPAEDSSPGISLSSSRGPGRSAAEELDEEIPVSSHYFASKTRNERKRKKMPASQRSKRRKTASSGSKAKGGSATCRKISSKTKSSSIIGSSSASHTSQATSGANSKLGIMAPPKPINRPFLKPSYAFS
Summary of the method: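 50 nM BLM preincubated 15 min at room temperature with compound in pH 8.0 Tris buffer containing 2.5 ug/ml poly(dI-dC); started with 200 nM TAMRA/BHQ-2 forked duplex and 2 mM ATP (final). Unwinding read as TAMRA fluorescence increase, two reads 2 h apart.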

[10] = Cytometric Cell-Based qHTS for Inhibitors of the mTORC1 Signaling Pathway in MEF (Tsc2-/-, p53-/-) Cells (AID 2660);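 further: Tsc2 and p53 null MEFs carrying empty vector with compound for 24 h; percent of cells above a phospho-rpS6 to PI ratio cutoff in each well; series mostly up to about 38 µM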
Summary of the method: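 Immunofluorescence qHTS of rpS6 Ser235/236 phosphorylation: MEFs (Tsc2-/-, p53-/-) treated 24 h, 37 C, in DMEM + 10% FBS. Alexa-488 signal normalized to PI count, referenced to rapamycin (7.5 nM) and DMSO; PI cell number recorded for viability.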

[11] = High Content Imaging Cell-Based qHTS for Inhibitors of the mTORC1 Signaling Pathway in MEF (Tsc2-/-, p53-/-) Cells (AID 2666);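 further: percent of cells scored positive for phospho-rpS6 Ser235/236 immunostaining by imaging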
Summary of the method: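 MEF Tsc2-/- p53-/- (empty vector), DMEM/10% FBS; cpd 24 h 37 °C; PFA fix, Alexa-488 p-rpS6 S235/236 Ab, Hoechst; imaged; rapamycin-defined inhibition; % positive cells/well.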

[12] = High Content Imaging Cell-Based qHTS for Inhibitors of the mTORC1 Signaling Pathway in MEF Cells (AID 2667);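 further: Tsc2-/- p53-/- MEFs stably re-expressing wild-type Tsc2 exposed 24 h; series mostly up to about 38 µM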
Summary of the method: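 Read-out is the share of phospho-rpS6-positive cells per well, from Hoechst-normalized Alexa-488 Ser235/236 staining imaged on IN Cell. Cells: WT Tsc2-expressing Tsc2-/-, p53-/- MEFs exposed to compound for 24 hrs.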

[13] = Cytometry Cell-Based qHTS for Inhibitors of the mTORC1 Signaling Pathway in MEF cells (AID 2668);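 further: Tsc2-/- p53-/- mouse embryonic fibroblasts stably re-expressing wild-type Tsc2; percent cells positive for phospho-rpS6 Ser235/236 relative to propidium iodide stain; series mostly up to about 38 µM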
Summary of the method: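 Pathway inhibition in WT Tsc2-rescued Tsc2-/-, p53-/- MEFs is measured as the Alexa-488 phospho-rpS6 to propidium iodide intensity ratio after 24 hrs of compound at 37 degree Celsius. PI-stained cell number gives viability.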

[14] = Validation screen for inhibitors of Lassa infection (AID 463096; calls by dose curve)
[15] = Validation screen for small molecules that induce DNA re-replication in MCF 10A normal breast cells (AID 463097); further: nearly all actives have a fitted effect of over 60% in size
Summary of the method: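 DNA re-replication was detected as a rise in nuclei with elevated Hoechst fluorescence after a 48 hr compound exposure of MCF 10A cells at 37 C.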

[16] = target: Ubiquitin carboxyl-terminal hydrolase 2 (Homo sapiens) (UniProt O75604); assay: qHTS Validation Assay for Inhibitors of Ubiquitin-specific Protease USP2a Using CHOP2 as the Reporter (AID 463106)
Chain of Ubiquitin carboxyl-terminal hydrolase 2 (Homo sapiens) (O75604 whole entry, looked up): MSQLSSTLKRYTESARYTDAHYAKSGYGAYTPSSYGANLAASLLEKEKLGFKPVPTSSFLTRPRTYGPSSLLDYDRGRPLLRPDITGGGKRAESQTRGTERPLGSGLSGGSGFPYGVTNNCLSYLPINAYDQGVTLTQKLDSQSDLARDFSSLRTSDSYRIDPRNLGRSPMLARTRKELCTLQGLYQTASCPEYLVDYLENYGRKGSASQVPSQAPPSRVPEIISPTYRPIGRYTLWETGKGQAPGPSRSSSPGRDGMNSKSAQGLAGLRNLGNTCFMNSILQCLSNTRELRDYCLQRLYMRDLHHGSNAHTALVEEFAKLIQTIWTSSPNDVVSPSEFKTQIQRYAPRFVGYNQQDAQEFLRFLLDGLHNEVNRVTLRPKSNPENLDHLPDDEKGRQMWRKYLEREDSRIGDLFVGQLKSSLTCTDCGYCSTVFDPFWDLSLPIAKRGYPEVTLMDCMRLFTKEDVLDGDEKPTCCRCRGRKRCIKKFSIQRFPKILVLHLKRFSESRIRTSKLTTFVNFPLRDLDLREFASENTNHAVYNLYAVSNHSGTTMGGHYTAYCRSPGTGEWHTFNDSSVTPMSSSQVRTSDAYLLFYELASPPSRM
Summary of the method: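 Fluorescence read-out at Ex 485nm/Em 531nm after 60min RT, following addition of 25nM Ub-CHOP2 plus 25nM reporter substrate to USP2 core (10nM) pretreated 30min with compound. Data normalized to NEM full inhibition; concentration-response curves fitted.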

[17] = target: DNA polymerase III PolC-type (Bacillus subtilis (strain 168)) (UniProt P13267); assay: qHTS Validation Assay for the Inhibitors of DNA Replication in Gram-Positive Bacteria (AID 485295);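 further: reconstituted holoenzyme with PolC plus beta clamp SSB and primase; PicoGreen fluorescence of double-stranded DNA made on primed circular M13 template; series mostly up to about 57 µM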
Chain of DNA polymerase III PolC-type (Bacillus subtilis (strain 168)) (P13267 whole entry, looked up): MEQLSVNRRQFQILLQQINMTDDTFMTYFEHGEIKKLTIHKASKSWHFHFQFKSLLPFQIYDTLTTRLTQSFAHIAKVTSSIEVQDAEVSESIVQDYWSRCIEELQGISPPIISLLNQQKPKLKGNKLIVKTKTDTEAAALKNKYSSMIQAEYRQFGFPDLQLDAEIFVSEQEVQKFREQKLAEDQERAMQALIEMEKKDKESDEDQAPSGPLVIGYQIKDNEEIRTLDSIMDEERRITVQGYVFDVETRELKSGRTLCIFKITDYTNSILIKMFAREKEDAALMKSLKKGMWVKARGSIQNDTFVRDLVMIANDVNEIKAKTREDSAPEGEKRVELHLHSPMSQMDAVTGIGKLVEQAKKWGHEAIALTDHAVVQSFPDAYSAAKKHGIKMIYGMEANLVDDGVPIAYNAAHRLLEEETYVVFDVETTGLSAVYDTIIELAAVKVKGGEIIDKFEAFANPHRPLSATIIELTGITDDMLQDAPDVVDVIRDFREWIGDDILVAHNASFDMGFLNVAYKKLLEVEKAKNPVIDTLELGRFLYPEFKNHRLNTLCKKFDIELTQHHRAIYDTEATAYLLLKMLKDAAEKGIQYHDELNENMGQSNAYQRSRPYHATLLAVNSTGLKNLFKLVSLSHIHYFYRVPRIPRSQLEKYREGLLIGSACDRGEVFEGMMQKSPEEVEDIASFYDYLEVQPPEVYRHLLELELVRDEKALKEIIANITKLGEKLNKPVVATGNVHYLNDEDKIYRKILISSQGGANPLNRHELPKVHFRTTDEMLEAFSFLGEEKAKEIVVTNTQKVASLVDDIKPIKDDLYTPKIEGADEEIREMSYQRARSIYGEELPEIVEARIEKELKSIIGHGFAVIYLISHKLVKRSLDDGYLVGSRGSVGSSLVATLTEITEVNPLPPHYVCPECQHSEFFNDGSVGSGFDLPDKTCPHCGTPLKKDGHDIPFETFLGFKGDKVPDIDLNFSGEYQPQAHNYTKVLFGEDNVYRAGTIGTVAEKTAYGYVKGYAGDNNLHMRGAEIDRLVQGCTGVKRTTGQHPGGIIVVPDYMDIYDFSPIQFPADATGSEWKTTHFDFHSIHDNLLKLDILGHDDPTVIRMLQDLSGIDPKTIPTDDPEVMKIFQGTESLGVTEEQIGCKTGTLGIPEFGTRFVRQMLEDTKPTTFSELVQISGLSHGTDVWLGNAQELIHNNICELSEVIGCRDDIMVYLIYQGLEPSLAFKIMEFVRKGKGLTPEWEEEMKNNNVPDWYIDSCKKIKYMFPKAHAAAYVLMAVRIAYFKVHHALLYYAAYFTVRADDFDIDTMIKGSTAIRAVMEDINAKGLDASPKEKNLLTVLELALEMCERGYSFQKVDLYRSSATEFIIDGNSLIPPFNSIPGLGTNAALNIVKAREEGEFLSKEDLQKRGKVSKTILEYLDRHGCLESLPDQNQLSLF
Summary of the method: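 Primed replication of single-stranded M13Gori by a four-protein B. subtilis holoenzyme is measured at room temperature. Double-stranded product is quantified by PicoGreen fluorescence after an EDTA stop; inhibition is scaled between DMSO and EDTA controls.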

Measured: Potency

O=[N+]([O-])c1ccc(O[C@@H]2O[C@H](CO)[C@@H](O)[C@H](O)[C@H]2F)c([N+](=O)[O-])c1
inactive: [1] | [2] | [3] | [4] | [5] | [7] | [8] | [9] | [10] | [11] | [12] | [13] | [14] | [15] | [16] | [17]
active: [6] 11.2 µM
